Bioassay records: PubChem, The Scripps Research Institute Molecular Screening Center
hgDAF-12 ag – hgDAF-12 agonism, primary luciferase screen. actives 1.8% (n = 370,000). HEK293 GAL4-hgDAF12 UAS-luciferase reporter, agonist luminescence; normalized to butyrate control. AID 687014. activation, % at 6.8 µM;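 active = activation above a cutoff set at the mean of all screened compounds plus 3 SD, cut at about 10% in these data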
hcDAF12 agonist – activates DAF-12 receptor from parasite H. contortus | HEK293 hcDAF-12 lit1-tk-luc reporter, luminescence; 0% DMSO, 100% Δ7-dafachronic acid | activation, % at 6.8 µM | actives 1.4% (n = 370,000);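 active = activation above the mean of all tested compounds plus 3 SD, cut at about 5.5% in these data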
DAX1 inh-1 – NR0B1 (DAX1) inhibition; HEK293 Gal4-DAX1 luciferase reporter, luminescence; AID 504766; inhibition, % at 6.75 µM; actives 0.99% (n = 340,000); P51843;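 active = inhibition above the mean over all tested compounds plus 3 SD, cut at about 4.2% in these data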;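 note: inhibition shows as a rise in luminescence from relieved DAX1 repression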
Target sequence (P51843 207-470 limits assumed): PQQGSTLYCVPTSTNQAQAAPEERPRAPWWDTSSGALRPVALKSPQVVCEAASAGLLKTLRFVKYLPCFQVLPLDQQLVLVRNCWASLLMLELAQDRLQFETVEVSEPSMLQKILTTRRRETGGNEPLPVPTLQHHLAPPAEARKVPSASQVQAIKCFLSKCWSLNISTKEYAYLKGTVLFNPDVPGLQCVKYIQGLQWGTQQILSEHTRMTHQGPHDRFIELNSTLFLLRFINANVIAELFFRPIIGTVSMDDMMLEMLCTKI
ssDAF-12 act – activates DAF-12 receptor from parasite S. stercoralis; HEK293 ssDAF-12/GRIP1 lit1-tk-luc reporter, luminescence; % of 3 µM dafachronic acid response; actives 1% (n = 370,000); AID 652126; activation, % at 6.8 µM;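 active = activation above the mean over all tested compounds plus 3 SD, cut at about 0.9% in these data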
DAX1 inh-2 – inhibitors of DAX1 repression of SF-1 activated StAR promoter. HEK293T StAR-luciferase reporter, SF-1/DAX-1 repression relief. inhibition, % at 6.8 µM. actives 1.1% (n = 370,000). AID 652010;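 active = inhibition above the mean over all tested compounds plus 3 SD, cut at about 3.6% in these data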;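 note: higher inhibition means more luminescence from relief of DAX-1 repression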
Of the large screens only hits and unclear results are named; the others gave an inactive call. In the library only some 4.1% were active in any assay of this set; here they are far more common.

C=CCN1[C@H](C#N)[C@@H](c2ccc(C#Cc3ccccc3OC)cc2)[C@H]1CO	none (no result: DAX1 inh-1)
CCCc1nc2c3ccccc3ccn2c1Cc1cccc(F)c1	ssDAF-12 act 1.1 (no result: DAX1 inh-1)
COc1ccccc1/C=C/C1(C(=O)NC2CCCC2)CC(=O)N1c1ccccc1 (stereo not drawn)	DAX1 inh-1 4.9
CC(=O)Nc1ccc(-c2csc(-c3cccnc3)n2)cc1	hgDAF-12 ag 11
CC1(C)CC(=O)C(C#N)=C(NCCCO)C1	none
O=C(NC(=S)N1CCCCC1CO)c1cccs1 (stereo not drawn)	DAX1 inh-1 6.5
CCn1c(C)nc2cc(NC(=O)Nc3cccc(C(C)=O)c3)ccc21	hgDAF-12 ag 12.2
O=S(=O)(c1c(Cl)sc(Cl)c1Br)N1CCCC1	ssDAF-12 act 1.5
CN1C(=O)c2ccc(C(=O)NC3CCCCC3)cc2C1=O	ssDAF-12 act 1.0
Cc1cc(C(=O)NNC(=O)c2cccc(Cl)c2)no1	none (no result: DAX1 inh-1)
O=C(Nc1ccc([N+](=O)[O-])cc1)Nc1ccon1	none
Cc1[nH]c2ccccc2c1Cc1nnc(SCC(N)=O)o1	DAX1 inh-1 4.7
CN1CCN(c2ccccc2NC(=O)c2ccc([N+](=O)[O-])cc2Cl)CC1	none
COc1ccc(N/N=C(\C#N)C(=N)N2CCCCC2)cc1	DAX1 inh-1 6.4
CSc1nnc2c3ccccc3c3ccccc3c2n1	ssDAF-12 act 1.2
O=C(Nc1ccc(S(=O)(=O)Nc2nccs2)cc1)C1=NN(c2ccccc2)C(=O)CC1	ssDAF-12 act 1.2
COCCN1CCc2c(C)nc3c(-c4ccc(OC)c(OC)c4)cnn3c21	none
COc1ccc(C(=S)N2CCOCC2)cc1OC(=O)c1cc(OC)c(OC)c(OC)c1	none
Nc1c(C(=O)OCC(=O)NCc2ccccc2)[nH]c(=O)[nH]c1=O	DAX1 inh-1 7.9
O=C(CSc1nnc(-c2cccs2)o1)N1CCCCC1	hgDAF-12 ag 12.0
CC1=C(/C=C/C(C)=C/C=C/C(C)=C/C(=O)Nc2ccc(O)cc2)C(C)(C)CCC1	none
CC(C)N1Cc2nnn(Cc3ccccc3)c2-c2ccccc2S1(=O)=O	none (no result: DAX1 inh-1)
O=C(Nc1cc(S(=O)(=O)N2CCOCC2)ccc1N1CCOCC1)c1cn2ccccc2n1	none
O=C(CN1CCN(Cc2ccccc2)CC1)N/N=C/c1ccc(Br)s1	none
Cn1c2ccccc2c2nnc(SCCN3CCOCC3)nc21	hcDAF12 agonist 6.3
O=C(c1cc2cc(Cl)ccc2oc1=O)N1CCCCCCC1	DAX1 inh-1 4.5
CC(/C=C/C(=O)c1ccc(C)cc1)=C\c1ccccc1	DAX1 inh-1 5.3
CCOC(=O)c1ccc(OC)c(OC)c1Cl	DAX1 inh-1 5.8
O=C(O)c1ccccc1-c1ccccc1C(=O)Nc1ccc(-c2nc3cc(Cl)ccc3o2)cc1	none
O=C(CCCN1C(=O)c2ccccc2C1=O)Nc1nc2ccccc2[nH]1	DAX1 inh-1 4.8
O=C(NCc1ccccc1Cl)c1ccc(CSc2nc3ccncc3[nH]2)cc1	none
COc1ccc(/C=C/CN2CCN(Cc3cccc(OC)c3)C(CCO)C2)cc1 (stereo not drawn)	DAX1 inh-1 4.2
Cc1ccc(-n2c(SCC(N)=O)nnc2-c2ccco2)cc1	none
CSCC[C@H](NC(=O)c1cc([N+](=O)[O-])ccc1Cl)c1nc2ccccc2[nH]1	hcDAF12 agonist 5.9
COc1ccc(C#Cc2c(-c3ccsc3)oc3ccc(-c4cc(OC)c(OC)c(OC)c4)cc23)cc1	hcDAF12 agonist 5.6
Cc1ccc(OCC(=O)Nc2ccc(C(=O)Nc3ccccc3C(=O)O)cc2)cc1C	hgDAF-12 ag 11
COc1ccc(NCc2cc3cc(OC)ccc3[nH]c2=O)cc1	none
CN(C)c1ccc(/C=N/NC(=S)NCc2ccco2)cc1	none
CN(C)N1C(N)=C(C#N)C(c2cccc3ccccc23)C2=C1CC(c1ccccc1)CC2=O (stereo not drawn)	DAX1 inh-1 5.6
Cc1ccc(S(=O)(=O)N2CCN(C(=O)c3cc4c(s3)CCC(C)C4)CC2)cc1 (stereo not drawn)	none
O=C(CSc1ccc(-c2ccccc2)nn1)c1cccs1	hgDAF-12 ag 12
O=C1c2oc3ccccc3c(=O)c2C(c2ccc(O)cc2)N1c1nccs1 (stereo not drawn)	DAX1 inh-1 6.1
O=C(CC(=O)c1cc(Cl)ccc1O)c1ccccc1	hgDAF-12 ag 12
CCCC1CCC2(CC1)CCC2OC(=S)Nc1cccc(Cl)c1 (stereo not drawn)	none (no result: DAX1 inh-1, DAX1 inh-2)
CCC(=O)Nc1ccc(NC(=S)NC(=O)c2cc3ccccc3o2)cc1	none
O=C(NC1CCCCCCC1)c1ccc(F)cc1	hgDAF-12 ag 11.2
Cc1ccc(NC(=O)/C=C/c2ccco2)nc1	hcDAF12 agonist 6.5, ssDAF-12 act 1.6, DAX1 inh-2 6.5
O=C(NC1CCCCCC1)c1ccc(CN2CCOCC2)cc1	DAX1 inh-1 4.6
CCN(CC)C(CNC(=O)CSc1nnnn1-c1ccc(C)c(C)c1)c1ccco1 (stereo not drawn)	none
CCC1NC(=O)c2cc3ccccc3cc2-n2c1nc1cc(F)ccc1c2=O (stereo not drawn)	none
O=C(/C=C/c1ccccc1)Nc1cc(S(=O)(=O)N2CCOCC2)ccc1N1CCCC1	none
C=CCn1c(SCC(N)=O)nnc1-c1cnccn1	none
OCC1(CCOc2ccccc2)CCN(Cc2ccc3c(c2)OCCO3)CC1	DAX1 inh-1 4.8
CCOC(=O)c1ccc(N/C=C/C(=O)c2ccccc2)cc1	hgDAF-12 ag 12.0
O=C(Nc1ccc2[nH]ncc2c1)c1ccccc1Cl	hgDAF-12 ag 13
COC(=O)C1CN(Cc2ccccc2)CCS(=O)(=O)N1Cc1ccc(F)cc1 (stereo not drawn)	none (no result: DAX1 inh-1)
CN1CCN(C(=O)c2ccccc2NC(=O)c2sc3ccccc3c2Cl)CC1	none
O=C(Nc1ccccc1F)c1cccc(C(=O)Nc2ccccc2F)c1	none
COc1ccc(Cn2cc(COC(=O)N3CCOCC3)nn2)cc1	none (no result: DAX1 inh-1)
O=C(/C=C/c1ccc(Cl)c(Cl)c1)N1CCc2ccccc21	none
C/C(=N/NC(=O)CCCOc1ccc(Cl)cc1Cl)c1ccc(C)o1	ssDAF-12 act 1.1
O=C(Cc1c(F)cccc1Cl)Nc1cc(S(=O)(=O)N2CCCCC2)ccc1N1CCOCC1	DAX1 inh-1 5.8
O=C(/C=C/c1ccco1)Nc1cccnc1	none
CCCCc1nc2cc(C(=O)N(C)CCc3cn[nH]c3)ccc2o1	none
CN(C)CCNc1nc2sc3c(c2c(=O)n1CCc1ccccc1)CCCCC3	DAX1 inh-1 7.0
CCCCN(C)C(=O)c1oc(=O)c2ccccc2c1-c1ccc(C)cc1	none (no result: DAX1 inh-1)
